Only a selection was taken, and hits are over-represented in it overall.
VHR inh color = VHR1 phosphatase inhibitors, primary screen, biochemical, colorimetric, HTS | Dual specificity protein phosphatase 3 (Homo sapiens), P51452 | AID 1992, 2009 | 50,000 tested, 0.7% active | recombinant VHR phosphatase, colorimetric substrate read-out | inhibition, % at 20 µM; in the data active = inhibition above about 60%
Target sequence (P51452 whole entry, looked up): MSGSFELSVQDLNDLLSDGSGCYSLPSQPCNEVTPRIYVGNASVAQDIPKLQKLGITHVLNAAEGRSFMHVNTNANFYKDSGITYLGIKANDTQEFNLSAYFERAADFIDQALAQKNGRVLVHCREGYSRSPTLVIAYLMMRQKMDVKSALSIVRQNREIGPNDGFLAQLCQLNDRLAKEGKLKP
The depositor's hits bear a star.

SMILES | VHR inh color
COC(=O)c1ccc(NC(=O)C2(C)CC3c4ccccc4C2c2ccccc23)cc1 (centres undefined) | -4
O=C(c1ccccc1)c1cc2c(cc1Br)OCCCO2 | -20
S=C(NCCN1CCOCC1)Nc1cccc(Cl)c1 | 12
O=C(/C=C/Nc1ccccc1F)c1ccccc1 | -4
COc1ccccc1NC(=O)CCN1C(=O)S/C(=C/c2ccc(OC)c(OC)c2)C1=O | -5
COc1ccc(/C=C/c2cc(C(F)(F)F)[nH]c(=O)n2)cc1 | -20
COc1cc(/C=C2/C(=N)N3N=C(C(C)C)SC3=NC2=O)cc(Cl)c1OCCOc1ccccc1 | 4
O=C1CC(c2ccc3c(c2)OCO3)c2cc(Br)c3ccccc3c2N1 (centres undefined) | 4
COc1ccc(-c2ccc(/C=C3/C(=O)NC(=O)N(c4ccc(C)cc4)C3=O)o2)c([N+](=O)[O-])c1 | 11
COc1cccc(-n2c(/C=C/c3c(C)[nH]c4ccccc34)nc3ccccc3c2=O)c1 | 76*
CC1=C(C(=O)OCc2ccccc2)C(c2ccc([N+](=O)[O-])cc2)CC(=O)N1 (centres undefined) | -9
CN(C)c1ccc(NC(=O)/C=C\C(=O)O)cc1 | -14
C=CCc1cc(/C=C2\C(=O)NC(=S)N(c3cccc(Br)c3)C2=O)cc(OC)c1O | 77*
C=CCN1C(=O)/C(=C/c2ccc(C)cc2)SC1=S | -13
CN(CCN(C)/N=C/c1ccc(O)cc1O)/N=C/c1ccc(O)cc1O | -4
COC(=O)C1=C(C)NC(=O)CC1c1ccc(F)c(Br)c1 (centres undefined) | -13
COc1cccc(/C=C2/C(=O)NC(=O)N(c3ccc(Br)cc3)C2=O)c1O | -16
C=CCN1C(=O)/C(=C\C=C\c2ccco2)C(=O)NC1=S | 88*
CC(C)C12CN3CC(C(C)C)(CN(C1)C3c1ccc(N(C)C)cc1)C2=O (centres undefined) | -11
CCOC(=O)CSCCOc1ccc(/C=C2/C(=O)NC(=O)N(c3ccc(C)cc3)C2=O)cc1OC | -16
COc1ccc2c(c1)c(/C=C/c1nc3ccccc3c(=O)n1-c1cccc([N+](=O)[O-])c1)c(C)n2C | 25
CC1CCN(c2cc(N3CCN(C(=O)c4ccc(F)cc4)CC3)c([N+](=O)[O-])cc2F)CC1 | -1
COc1ccccc1/C=C/C=N/NC(=O)CSc1nc2ccccc2n1C | 10
CC(C)OC(=O)c1c(-c2ccccc2)csc1N | 44
O=C(O)CCCN1C(=O)/C(=C/C=C/c2ccccc2)SC1=S | 3
SMILES | VHR inh color
O=C1CSC(=S)N1/N=C/c1ccc(OCCOc2ccc(Br)cc2)cc1 | 9
O=C(NCc1ccccc1)c1ccc(S(=O)(=O)c2ccccc2)cc1 | 1
COc1cc(C(=O)N2c3ccccc3-c3c(ssc3=S)C2(C)C)cc(OC)c1OC | 10
COC(=O)c1ccc(COc2cc3oc(=O)c4c(c3cc2Cl)CCC4)cc1 | 1
O=C(O)C1Nc2ccc([N+](=O)[O-])cc2C2C=CCC12 (centres undefined) | 96*
Cc1ccc(C(=O)O)cc1-n1c(C)ccc1C | 23
C=CCN1C(=O)NC(=O)/C(=C\c2ccc(OCc3ccc(Cl)cc3)c(OC)c2)C1=O | -32
Nc1sc(=S)nc2sc3c(c12)CCN(Cc1ccccc1)C3 | 72*
CC1=C/C(=N/S(=O)(=O)c2ccc(C)cc2)C=C(Cl)C1=O | 58
CCOc1ccccc1NC(=O)c1c(NC(=O)c2cccc(F)c2)sc2c1CCC(C)C2 (centres undefined) | 116*
O=C1NC(=S)N(c2cccc(Br)c2)C(=O)/C1=C/c1ccc(-c2ccccc2C(=O)O)o1 | 80*
O=[N+]([O-])c1cnc(Nc2cccc3nsnc23)c([N+](=O)[O-])c1 | 20
Cn1c(-c2ccc(Cl)cc2Cl)n[nH]c1=S | 68
C/C(=N\N=C1/NC(=O)C(C)S1)c1ccc(Br)cc1 (centres undefined) | -6
C=CCN1C(=O)/C(=C\C=C\c2ccccc2)SC1=S | -26
CCOc1ccc(S(=O)(=O)N(CC(=O)NC2CCCCC2)c2ccc(C)cc2)cc1 | 90*
COc1ccc(/C=C2\SC(=O)N(CCC(=O)Nc3ccccc3C)C2=O)cc1OC | 17
O=[N+]([O-])c1ccccc1OCCOc1ncnc2ccccc12 | -16
O=C(O/C(=C/c1nccn1Cc1ccccc1Cl)c1ccc(F)cc1)c1ccc(F)cc1 | 110*
CCOC(=O)C1=C(O)/C(=C/c2ccc(Cl)cc2Cl)SC1=Nc1ccccc1 | 17
CCCC1=NN2C(=N)/C(=C/c3ccc(OCc4ccccc4Cl)cc3)C(=O)N=C2S1 | 3
O=c1[nH]c(=S)n(-c2ccc(Cl)c(Cl)c2)c(O)c1/C=C1/C=Nc2ccccc21 | -3
Cc1cccnc1NC(=O)CCc1ccccc1 | 17
Cc1nc(NC(=O)c2ccccc2)sc1-c1csc(Nc2ccc(O)cc2)n1 | 71*
Cc1ccc(OCC(=O)Nc2nc(-c3ccccc3)cs2)cc1C | 93*
SMILES | VHR inh color
CCOc1ccccc1C1Nc2ccccc2NC2=C1C(=O)CC(c1ccc(OC)c(OC)c1)C2 (centres undefined) | 44
Cc1cc(C)nc(SCC(=O)N/N=C/c2ccc(O)cc2)n1 | -32
COc1cc(/C=C2\C(=O)NC(=S)N(c3cccc(Br)c3)C2=O)cc(Cl)c1O | 26
Cc1ccc(C(=O)Nc2c(C(=O)N3CCC(C(N)=O)CC3)cnn2-c2ccccc2)cc1 | -11
Cc1ccccc1NS(=O)(=O)c1ccc(NC(=O)c2ccc(C(F)(F)F)cc2)cc1 | -12
NNC(=O)c1cc(-c2ccc3c4c(cccc24)CC3)n[nH]1 | 31
COC(=O)C1=C(C)N(C)C(C)=C(C(=O)OC)C1c1cc(OC)c(OC)c(OC)c1 | -2
Nc1ccc2c(c1)C1C=CCC1C(c1ccc([N+](=O)[O-])cc1)N2 (centres undefined) | -16
O=C(Nc1ccc([N+](=O)[O-])cc1)C1C(c2ccccc2)=C1c1ccccc1 | -1
O=C1CC(c2ccc(F)c(Br)c2)c2ccc3ccccc3c2N1 (centres undefined) | -8
COCCOC(=O)c1c(C)oc2ccc(OCc3cccc(Cl)c3)cc12 | -21
C=CCn1c(SCC(=O)N2CCCCC2)nc2sc3c(c2c1=O)CCCC3 | 7
O=C(CSc1nc2ccccc2[nH]1)Nc1nc2c(s1)CCCC2 | -3
CCc1ccc(-c2cc(C(=O)N3CCN(c4cccc(Cl)c4)CC3)c3ccccc3n2)cc1 | -31
COC(=O)C1=C(C)N(C)C(C)=C(C(=O)OC)C1c1ccc(OC)c(OC)c1 | 7
Cc1ccc([N+](=O)[O-])cc1/C=C1/C=C(c2ccccc2)OC1=O | 96*
O=C(Nc1ccc(N2CCOCC2)cc1)c1ccc(-c2ccc(Cl)cc2Cl)o1 | 6
CCCOC(=O)c1c(-c2ccccc2)csc1N | -3
CCOc1ccc(-c2nc3sc4c(c3c(=O)[nH]2)CCCC4)cc1OCC | -1
CN1C(=O)NC(=O)/C(=C\c2ccc(N3CCCC3)cc2)C1=O | 2
COc1ccc(C2CC(=O)C3=C(C2)Nc2ccccc2NC3c2ccc(C)o2)cc1 (centres undefined) | 94*
COc1ccc(C(=O)/C=C/c2c(Cl)cccc2Cl)cc1 | 15
CC1(C)c2ssc(=S)c2-c2ccccc2N1C(=O)CN1CCOCC1 | 97*
O=C1CC(c2ccc3c(c2)OCO3)CC2=C1C(c1ccc(-c3ccccc3)cc1)Nc1ccccc1N2 (centres undefined) | 115*
CCc1ccccc1N/C(N)=N\c1nc(C)cc(C)n1 | -7
COc1cccc(NC(=S)NC(NC(=O)c2ccccc2)C(Cl)(Cl)Cl)c1 (centres undefined) | -16
